# According to the supplement of paper PMC6555819:
# Test system: VDR:RXRa (NR concentration 270 nM, RXRa partner concentration 90 nM)
# Assay: PBM binding z-score (relative to random genomic background probes); higher = stronger binding; sequences stand for … in GC…GCGATTGACAGCGTAGAATGAAGG
# Method: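 Protein-binding microarray (Agilent 4x180K custom design, double-stranded 60-nt probes: 5' GC cap, 34-nt variable region, 24-nt constant primer region; full probe sequence given). Purified or IVT nuclear receptor:RXRα heterodimers (3:1 NR:RXRα, mostly 270:90 nM) or homodimers were incubated for 1 h in PBS with 2% milk and no ligand, then detected with Alexa488 antibodies. Fluorescence from o1-orientation probes (~5 replicates averaged) was converted to z-scores against 500 random hg19 background probes. Variable regions are seed direct-repeat (DR0–DR5) sites, all their single-nucleotide variants and half-site ablations.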
row,Sequence,PBM binding z-score
1,TAGCCTAGGTCAGGCGGGCCAGTATAGTGTCGGC,0.804
2,AGTCACAGTTCAGGACGAGGTAACGTAAAGCACG,1.12
3,TCATATAGGTAAATAGGTGAAAGTCCGTAAGTTA,1.25
4,CCAGATAGGTGAGAAGGTAACTCAGCCTCGATTA,0.254
5,TCTTGTAGATCAAGCAGGATAAGAAAGCCTGAGT,0.405
6,CCTTACGGGTAACTGACAGGTTATAGCATTTGGA,0.0689
7,GATACAGGGTCAGCTAGAGGCCAGAGTCTGGAAA,3.26
8,ACTCTGAGGACAAAGGTCAGAGCTACGCCAGTGA,3.49
9,ATCTGTAGGTAAAGATAGTTCAGTGAATGCAAAT,0.945
10,CCTAGCAGGACAGGGTCACTCAAGCATTTCGCTT,2.9
11,CCAACTAGGTCACGAAAGGTCAAAGTCGAATGAC,6.81
12,CTGCCAAGGTGAACAAGGTCGTTGATTACTATTC,5.88
13,AGAATGAGGTTGAGATCAGGGAAACAGAATACAT,0.141
14,AGAATGAGGTTAAGATCGGGGAAACAGAATACAT,1.18
15,CCTGACGGGTCAAGGTTATAGCACGGGTGGTACG,2.74
16,ATCTCTAGGTAAAGTTAGTTCAGTGAATGCAAAT,1.42
17,ATACCAAGGTGATCGTGAGGTCCTTGATACTAAC,0.32
18,ATCTCAAGGTAACAAGTTCAGTGAAAGAGAGGAC,2.8
19,AGAATGAGGTTATCAAAGATCAGGGAAACGCTTG,1.12
20,TCTAGTTGGTCAAAGGTTACACACTCGAAATGCG,3.11

row,Sequence,PBM binding z-score
1,CAAACTAGGTCAAAGTCAAAGTCGGTTTGTGCCA,2.38
2,CCTAGCAGGCCAATCTGGATCACTCAAGGCTTGA,-0.611
3,CCTGCTGGGCCAAAAAGGTCATTGATGCCGATAA,4.84
4,ATCTCTAGGTAACAAGTACAGTGAAAGAGAGGAC,0.429
5,ACGAGCAGGCCAAGGGTCACTCAAGATTAGTCCG,2.72
6,GCAGACAGTTGAAACGCAGGTAACTCAGGGTGGC,-0.517
7,GATACAGGGTCAGCTAGTGGCCAGAGTATGGAAA,2.34
8,TGTCACAGTTCAAAGGTAACGTAAGTATCCACAC,3.28
9,ACTATTAGTTGAGACGAGGGCAAGCGATAGGTTG,0.29
10,CCTACTGGGCCCTCAGGTCATTGATATCAACGTT,1.43
11,AGTCAAAGTTCACAAGGTAACGTAAGATTCAGCT,4.25
12,CCTAGCTGGTCAGGAGGTCACACACCGGATATGA,3.73
13,GTACCAAGGTGAATCGGTCGTTGATGAGTAGGCG,-0.122
14,GCTGCTAGGTCAACTGATGCTCAGCTAAAGCTCG,1.38
15,CGTCCAAGGTTAGAGAGGTCAGTGAATGCCGAGT,5.7
16,TCAGATAGGTAAACAGGTGAAAGTCCGTAAGTTA,0.923
17,CCGAGTAGGTTATGGAGCATTCAGGCAACGGTGA,-0.239
18,CCTACTGGGCCATTCAGAGGTCGTTGATCATATG,1.49
19,TTACCACGGTGAGCTGAGGTCGTTGATCCAACTC,1.57
20,TCGTGTAGGTTAGTCGGGGCATTCAGCCAACATA,2.72
